# The panel holds about 79,000 compounds, 15% with a hit somewhere; the sample as a whole holds those more often. Values without a mark were called inactive. The source made the active and inactive calls. Cut-off read from the data, not from the text of the source: active = growth inhibition above about 70%; inactive = the rest.
# Assays:
# [1] = NCI Yeast Anticancer Drug Screen. Data for the rad50 strain (AID 155);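 note: 0% = growth of vehicle-only cultures of the same strain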; conditions: S. cerevisiae rad50 strain growth inhibition, active compounds read high
# In short: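 Relative growth inhibition (compound vs vehicle) was measured in yeast with a defined repair-gene alteration.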
# [2] = NCI Yeast Anticancer Drug Screen. Data for the mec2-1 strain (AID 157); conditions: S. cerevisiae mec2-1 strain, active compounds read high
# In short: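 Cells of the genetically defined mec2-1 yeast strain are incubated with test compound. Inhibition of growth is calculated against vehicle-treated controls.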
# [3] = NCI Yeast Anticancer Drug Screen. Data for the sgs1 mgt1 strain (AID 161);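 note: 0% = growth of cultures given vehicle only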; conditions: S. cerevisiae sgs1 mgt1 strain, active compounds read high
# In short: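 Mutant yeast exposed to compound; growth scored against vehicle-only wells.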
# [4] = NCI Yeast Anticancer Drug Screen. Data for the cln2 rad14 strain (AID 165);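 note: 0% = growth equal to vehicle treated cultures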; conditions: S. cerevisiae cln2 rad14 strain, active compounds read high
# In short: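 The screen exposed genetically defined yeast (cln2 rad14) to test compounds and scored growth inhibition relative to vehicle-treated controls.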
# [5] = NCI Yeast Anticancer Drug Screen. Data for the bub3 strain (AID 167); conditions: S. cerevisiae bub3 mutant strain, active compounds read high
# In short: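 Screening used yeast with an engineered genetic alteration affecting cell cycle control. Compound-exposed cultures were compared with vehicle cultures, and reduced growth was taken as inhibition.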
# [6] = NCI Yeast Anticancer Drug Screen. Data for the mlh1 rad18 strain (AID 175); conditions: S. cerevisiae mlh1 rad18 strain growth inhibition, active compounds read high
# In short: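 Compound-treated yeast growth, normalised to vehicle controls. Strain bears defined DNA repair mutations.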
# [7] = at 5.0 µM (retest, dose inferred, filed as 0.5)
# [8] = at 50.0 µM (retest, dose inferred, filed as 5.0)
Compound,"growth inhibition [1, 7]","growth inhibition [1, 8]",growth inhibition ([1]; at 50.0 µM),"growth inhibition [2, 7]","growth inhibition [2, 8]",growth inhibition ([2]; at 50.0 µM),"growth inhibition [3, 7]","growth inhibition [3, 8]",growth inhibition ([3]; at 50.0 µM),"growth inhibition [4, 7]","growth inhibition [4, 8]",growth inhibition ([4]; at 50.0 µM),"growth inhibition [5, 7]","growth inhibition [5, 8]",growth inhibition ([5]; at 50.0 µM),"growth inhibition [6, 7]","growth inhibition [6, 8]",growth inhibition ([6]; at 50.0 µM)
Clc1cc[c]([Tl][c]2ccc(Cl)cc2)cc1,94% (active),98% (active),22.9%,97% (active),100% (active),11.2%,90% (active),99% (active),82.8% (active),92% (active),97% (active),94.3% (active),95% (active),98% (active),89.7% (active),94% (active),98% (active),-1.3%
CC(C=O)[Se]c1ccccc1 (stereo not drawn),-2%,57%,91.9% (active),8%,53%,77.7% (active),-3%,72% (active),86.2% (active),-9%,48%,48.6%,11%,67%,86.8% (active),12%,73% (active),91.5% (active)
CCC[CH2][Sn]1([CH2]CCC)[O]C(=O)CN=Cc2ccccc2[O]1,88% (active),88% (active),88.5% (active),92% (active),92% (active),92% (active),85% (active),85% (active),90% (active),91% (active),91% (active),90.8% (active),90% (active),90% (active),89.9% (active),90% (active),90% (active),89.5% (active)
COc1ccc(Br)c(/C=C/[N+](=O)[O-])c1,23%,90% (active),99.5% (active),11%,96% (active),99.7% (active),16%,82% (active),99.7% (active),0%,65%,11.7%,5%,92% (active),95.5% (active),6%,96% (active),87.8% (active)
O=[N+]([O-])c1ccc(N(CCO)CCO)c2c1no[n+]2[O-],39%,92% (active),81.4% (active),25%,70% (active),54.4%,35%,83% (active),69.2%,8%,44%,44.3%,4%,40%,61.5%,42%,90% (active),78.8% (active)
[CH3][Sn]([CH3])([S]CCS(=O)(=O)O)[S]CCS(=O)(=O)O,10%,7%,33.5%,9%,11%,7.1%,-38%,-30%,-9.75%,-10%,-12%,-5.95%,-20%,-24%,-12.2%,14%,11%,-61.6%
